Most compounds without a hit are left out; they make up all but 9.3% or so of the library.
ELG1 repair inh: blocks ELG1-dependent DNA repair in HEK293T cells | HEK293T ELG1-luciferase reporter, luminescence, 16 h; DNA damage induced by 5-fluorouridine | Potency, µM (highest dose often 46.1 µM), for the others: at the top dose activity change, negative = inhibition, actives largely listed as inhibitors | 2.3% of 330,000 active | AID 504467; also: % is scaled to controls: 0 for no effect and ±100 for the full control effect; nearly all actives have a fitted effect of over 55% in size
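Overnight (16 hr) co-exposure of 2,000 cells/well to 5-fluorouridine and compound at 37 °C preceded detection. Luciferase was quantified via ONE-Glo luminescence; loss of signal denotes inhibition.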
FLuc modulator: counter-screen for miR-21 project: firefly luciferase inhibitors or activators; purified FLuc, Km substrates, luminescence inhibition; Potency, µM (highest dose often 57.5 µM), without a hit: top-dose activity change, negative = inhibition, usual class: inhibitors; 6.9% of 360,000 active;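 also: plate controls were vehicle for no effect and reference inhibitor for full effect; nearly all actives have a fitted effect of over 55% in size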
Target sequence (P08659 whole entry, looked up): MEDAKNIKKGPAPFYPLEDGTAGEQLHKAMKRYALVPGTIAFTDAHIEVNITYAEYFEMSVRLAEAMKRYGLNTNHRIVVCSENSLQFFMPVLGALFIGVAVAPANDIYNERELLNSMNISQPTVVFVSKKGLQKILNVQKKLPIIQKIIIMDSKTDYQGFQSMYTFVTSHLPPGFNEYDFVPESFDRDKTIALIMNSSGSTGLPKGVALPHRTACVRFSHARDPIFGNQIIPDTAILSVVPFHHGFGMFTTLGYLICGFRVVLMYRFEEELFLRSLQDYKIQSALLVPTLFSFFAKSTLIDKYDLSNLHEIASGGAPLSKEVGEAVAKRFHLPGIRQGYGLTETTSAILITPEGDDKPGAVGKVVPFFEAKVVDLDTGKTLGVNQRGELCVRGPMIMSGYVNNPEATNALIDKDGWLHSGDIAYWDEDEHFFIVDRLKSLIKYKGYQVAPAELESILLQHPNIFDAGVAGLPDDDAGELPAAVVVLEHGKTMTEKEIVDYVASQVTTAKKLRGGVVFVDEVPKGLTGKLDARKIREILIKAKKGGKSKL
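Purified P. pyralis luciferase (10nM final) with 10uM D-luciferin and 10uM ATP (Km levels) in 50mM Tris acetate pH 7.5, 10mM Mg acetate, 0.01% Tween-20, 0.05% BSA; qHTS 6-point titration, ~60 µM downward; luminescence read.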
ELG1 genotox: induces genotoxicity in HEK293T cells with luciferase-tagged ELG1. AID 504466. 1.3% of 330,000 active. Potency, µM (titrated, usually from 46 µM), for the others: at the top dose activity change, positive = activation, hits mostly activators. HEK293T ELG1-luciferase reporter, luminescence, 16 h; also: % of control where 0% means no effect; nearly all actives have a fitted effect of over 60% in size
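Luminescence read-out: rising ELG1-luciferase signal, reflecting elevated ELG1 protein under genetic stress, flags genotoxic compounds. Cells were treated for 16 hr at 37 °C before ONE-Glo detection.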
Rab9 promoter act: Rab9 promoter activation; Huh7 Rab9 promoter-luciferase reporter, luminescence, 24 h; Potency, µM (series often up to 9.22 µM), inactives show at the highest dose activation, negative = inhibition, hits mostly activators; 2.8% of 320,000 active; AID 485297; also: % of control where 0% means no effect; nearly all actives have a fitted effect of over 60% in size
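Huh7 cells stably carrying Rab9 promoter–luciferase reporter, plated 1500 cells/well, compound added after 2 h and incubated 24 h at 37 °C; luciferase luminescence then read after 10 min with detection reagent.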
NPC1 promoter act: NPC1 promoter activation; Huh7 NPC1 promoter luciferase reporter, 24 h; Potency, µM (top dose mostly 9.22 µM), for the others: at the top dose activation, usual class: activators; 2.4% of 320,000 active; AID 485313; also: % of control where 0% means no effect; nearly all actives have a fitted effect of over 60% in size
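Huh7 reporter cells (NPC1 promoter driving luciferase) are dosed with compound for 24 h at 37 °C, 5% CO2; luciferase detection reagent is then added and luminescence measured after 10 min at ambient temperature.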
SMN2 splice enh: increases expression of the SMN2 splice variant; HEK293 SMN2-luciferase splicing reporter, luminescence, 30-36 h; Potency, µM (series often up to 46.1 µM), inactives show at the highest dose activity change, positive = activation, usual class: activators; 2.8% of 210,000 active; AID 1458; also: % of control where 0% means no effect; nearly all actives have a fitted effect of over 55% in size
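HEK293 cells carry an SMN2 […]–luciferase reporter in which exon 7 inclusion puts luciferase in frame. Cells were plated 10-12 h before compound addition, then incubated 30-36 h at 37C. ONE-Glo luminescence was read; sodium butyrate at 4.5 mM final served as control.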
* = called active by the depositor; ? = inconclusive; / = no result shown; [ ] = dose if it differs, or a comment. Calls follow the shape of the dose curve; as a rule, active = well fitted curve in the direction sought with a large enough effect; inconclusive = small, poorly fitted or top-dose-only effect, or another doubt; inactive = no such curve, though single readings can be large; an effect the other way counts as inactive or inconclusive. Potency is read from the fitted curve at half-maximal effect.

SMILES | ELG1 repair inh | FLuc modulator | ELG1 genotox | Rab9 promoter act | NPC1 promoter act | SMN2 splice enh
COc1ccc(/C=N/NC(=O)c2sccc2OCc2ccc(F)cc2)cc1OC | ? | 13µM* | 0% | -1% | -8% | -11%
Cc1ccc2sc(-c3ccc(N)cc3)nc2c1 | / | 0.17µM* | / | / | / | 0.63µM*
CCCN(CC(=O)Nc1ccccc1C)C(=O)c1ccc2ccccc2n1 | 5% | 2% | 0% | 3% | -6% | /
Cc1oc(/N=C/c2cccc3ccccc23)c(C#N)c1C | 0% | -8% | -2% | 1% | 0% | 0%
Cc1ccc(C(=O)NC2CCCCCCC2)c(Cl)c1 | ? | 0.76µM* | 1.5µM* | 0.32µM* | 0.32µM* | /
COc1cccc(-c2nc(NCC3CCCO3)c3ccccc3n2)c1O (configuration not stated) | ? | 4% | -1% | 0% | -9% | -13%
Cc1ccc(CNC(=O)NCc2ccccc2)cc1 | ? | ? | 8% | 4% | 23% | ?
O=C(c1ccc(S(=O)(=O)N2CCCCC2)cc1)N1CCN(CCN2C(=O)c3cccc4cccc(c34)C2=O)CC1 | 3.3µM* | -3% | -15% | -7% | -11% | -108%
O=C(/C=C/Nc1ccccc1Br)c1ccccn1 | / | 0.076µM* | / | / | / | ?
COc1cc(CC(=O)OCC(=O)Nc2ncc(Cl)cc2Cl)cc(OC)c1OC | 8% | -1% | 3% | -3% | -4% | -8%
Cc1ccc(C)n1-c1ccc(-c2ccn[nH]2)cc1 | ? | 12µM* | ? | ? | ? | 13µM*
CC(=O)c1c(C)[nH]c(C(=O)OCC(=O)NCCc2ccc(Cl)cc2)c1C | ? | 4% | -9% | 2% | -2% | -22%
Cn1c(=O)c2c(nc(N/N=C/c3cccnc3)n2Cc2ccccc2)n(C)c1=O | ? | 1% | -1% | 1% | 1% | /
COc1ccc(Br)cc1/C=N/NC(=O)c1ccc(COc2ccc3c(c2)CCC3)o1 | ? | 9% | 17% | ? | 26% | 24%
C/C(=C\c1ccccc1)C(=O)N1CCN(Cc2ccc3c(c2)OCO3)CC1 | 7.3µM* | -1% | -7% | 6% | -1% | /
COc1c2ccc(C(=O)NCc3cc(C(F)(F)F)cc(C(F)(F)F)c3)cc2nn1C | -5% | 0% | 7% | 2% | 0% | -31%
COc1cc(/C=N/O)ccc1OCc1ccc(Cl)cc1 | ? | 1.3µM* | 2.1µM* | 0.4µM* | 0.63µM* | 6.3µM*
COC(=O)c1scc(C)c1NC(=O)Nc1ccccc1 | ? | 4% | -4% | -7% | 1% | 0%
COc1ccccc1Nc1nc2ccccc2n1C | ? | 15µM* | ? | 2.8µM* | ? | 11µM*
CNc1nc(-c2ccc(Cl)cc2)cs1 | ? | 6.7µM* | ? | 2.8µM* | 2.8µM* | 20%
CCCCCCCC(=O)NNC(=O)Cc1ccccc1 | 6% | 0% | 1% | -2% | 1% | 2%
COc1cccc(NC(=O)CSc2nnc(NC(=O)C3CC3)s2)c1 | -4% | -19% | 0% | 2% | -2% | /
Cc1ccccc1Nc1c(-c2c[nH]c3ccccc23)nc2ccccn12 | / | 5% | / | / | / | 22%
COc1ccc([N+](=O)[O-])cc1N(CC(=O)NC1CCCC1)S(C)(=O)=O | -9% | 0% | -1% | 5% | -1% | -1%
CCOc1ccc(OCC)c(-c2c(=O)n(OCc3ccc(C(C)(C)C)cc3)c3ccccc3[n+]2[O-])c1 | ? | 8.5µM* | -6% | -1% | -5% | -6%
SMILES | ELG1 repair inh | FLuc modulator | ELG1 genotox | Rab9 promoter act | NPC1 promoter act | SMN2 splice enh
Cc1ccc(C)c(CN2C(=O)c3ccccc3S(=O)c3ccc(C(=O)N4CCN(c5ccccn5)CC4)cc32)c1 (configuration not stated) | ? | 0% | -14% | 1% | -5% | 4.5µM*
Cc1cccc(C)c1NC(=O)NC1(C(=O)N2CCN3CCCC3C2)CCCCC1 (configuration not stated) | 12% | 0% | -2% | 4% | -2% | /
O=S(=O)(c1ccccc1)c1nc(-c2ccco2)oc1NCCCn1ccnc1 | 11% | 1% | 4% | 3% | -1% | 6%
CCOC(=O)CSc1nc(C)c2cc(OC)ccc2n1 | ? | 24µM* | ? | 2% | -5% | 41%
COc1cc(/C=C2/C(=N)N3C(=NC2=O)SN=C3S(C)(=O)=O)ccc1OS(=O)(=O)c1ccc(C)cc1 | 25% | -19% | -1%[9.26 µM] | 0% | 0% | /
Cc1cc(N/N=C/c2ccccc2)nc(N)n1 | ? | 17µM* | ? | 27% | 27% | /
CCCCOc1ccc(-c2ncc([N+](=O)[O-])cn2)cc1 | ? | ? | ? | 3.2µM* | 4µM* | /
C/C=C/C(=O)OCC(=O)Nc1cccc(Br)c1 | 11% | 6% | 1% | 8% | 2% | -1%
Cc1cccc(/C=N/Nc2cc(N3CCOCC3)nc(N3CCOCC3)n2)c1 | 7.3µM* | -13% | -2% | -9% | 0% | -20%
N/C(=N\OC(=O)c1ccc2ccccc2c1)c1cccc([N+](=O)[O-])c1 | ? | 1.9µM* | ? | 12% | 26% | 14%[1.84 µM]
COc1ccccc1-c1cnn2c(NCCc3ccccc3)cc(C)nc12 | ? | 11µM* | 10% | 19% | 15% | /
N=c1scc(-c2ccccc2)n1/N=C/c1ccco1 | ? | 6.7µM* | ? | 3.5µM* | ? | ?
CC1CCN(c2nc3ccccc3nc2C(C#N)C(=O)OC2CCCCC2)CC1 (configuration not stated) | 21% | -3% | -2% | 4% | 2% | -12%
O=c1c2c([N+](=O)[O-])cc([N+](=O)[O-])cc2nc2ccccn12 | -3% | 3% | 0% | 1% | -1% | /
c1ccc2c3n(nc2c1)CCCO3 | 16% | 3% | 4% | -1% | 0% | /
Cc1cccnc1NC(=S)NC(=O)/C=C/c1ccco1 | ? | ? | ? | ? | 3% | 13%
CCC(Oc1ccccc1)C(=O)OCC(=O)Nc1sccc1C(N)=O (configuration not stated) | -11% | -8% | -2% | -7% | -4% | /
Oc1ccc2ccccc2c1C=Nc1ccc(N2CCOCC2)cc1 | 0% | 6µM* | -5% | 11% | 1% | 26%
O=C(Cn1cnc2ccccc21)Nc1cccc(S(=O)(=O)N2CCCC2)c1 | 5% | 2% | 0% | -28% | -20% | /
COC(=O)c1ccc2c(CCO)c[nH]c2c1 | ? | 24µM* | ? | 29% | ? | /

From PubChem
